Laboratory results reported in PubChem BioAssay AID504725 (Broad Institute, 2011).
Measured potencies and affinities stand elsewhere. Active and inactive are the calls of the source. The rule behind the calls is not given here.

Molecular target: KSHV LANA C-terminal domain (residues 932-1162) binding to LBS DNA (UniProt O40947)
Test: inhibitors of C-LANA binding to LBS DNA, dose response, biochemical, fluorescence polarization, cherry-picked samples (AID 504725)
Settings: MBP-C-LANA / FAM-LBS DNA fluorescence polarization, percent change from plate compound-well median; series mostly up to 35 µM

outcome, inactive:
O=C(/C=C\c1ccccc1)Oc1cccc2cccnc12
Cc1c(C)n(Cc2ccccc2)c2ncnc(Cl)c12
O=C(CN1CC[C@@]2(O)CCCC[C@H]2[C@@H]1c1ccc(F)cc1)NCc1ccco1
COc1ccc(Cl)cc1C(=O)NNC(=O)c1cc2ccccc2o1
O=c1[nH]nc(CSCc2ccccc2Cl)[nH]1
CC(C)Cn1c(N)c(C(=O)CSc2nnc(-c3ccco3)n2C)c(=O)n(C)c1=O
COc1cccc(OC)c1C(=O)Nc1cc(C)on1
Cc1ccc(-c2nnn(CC(=O)NC3CCN(Cc4ccccc4)CC3)n2)cc1
Cc1c(C)n(CCC(=O)O)c2ccccc12
O=C(Cn1ncc(N2CCCC2)c(Cl)c1=O)c1ccc(Cl)cc1
CCOC(=O)C(C)(C)N(Cc1ccccc1C)S(=O)(=O)c1ccc(Cl)c([N+](=O)[O-])c1
Cc1cc2c(N)cccc2nn1
O=C(OCC(=O)N1N=C(c2ccc(Cl)cc2)CC1c1ccco1)c1cccnc1 (configuration not stated)
O=C(CN(Cc1ccccc1F)C(=O)c1csnn1)NCc1ccc2c(c1)OCO2
CC(C(=O)Nc1ccccc1)N1C(=O)c2ccccc2C1=O (configuration not stated)
COc1ccc(NS(=O)(=O)c2cccc3ccccc23)cc1
Cc1ccc(N(C)C(=O)C2CCCN2S(=O)(=O)c2ccc3c(c2)n(C)c(=O)c(=O)n3C)cc1 (configuration not stated)
Nc1nc(C(F)(F)F)cc(=O)[nH]1
CCNc1nc(NC(C)C)nc(NS(=O)(=O)c2ccc(N)cc2)n1
O=C(N/N=C/c1ccc(N2CCOCC2)cc1)c1ccccn1
CCN(CC)C(=O)C1c2ccccc2Oc2ccccc21
CN1CCN(CCCNC(=O)c2cc3c(-c4ccc(Cl)cc4)nn(C)c3s2)CC1
Brc1c(CSc2nncc3ccccc23)nc2ccccn12
CCN(Cc1ccccc1)C(=O)c1cccc(S(=O)(=O)N2CCN(Cc3ccccc3)CC2)c1
NNc1nc(-c2ccccc2)cs1
Cc1cc(C(F)(F)F)c2c(N)c(C(=O)Nc3cc(C)on3)sc2n1
S=c1[nH]nc([C@@H]2C[C@H]2c2ccccc2)n1-c1ccccc1Cl
CC(=O)O[C@@H]1[C@@H](OC(C)=O)[C@H](n2ccc3cc([N+](=O)[O-])ccc32)OC[C@@H]1OC(C)=O
Cc1cc(C)nc(SCC(=O)N/N=C/c2cc(C)n(-c3ccccc3C)c2C)n1
O=[N+]([O-])c1cccc(CSc2nc3ccccc3[nH]2)c1
CC(C)Cc1nc(SCC(=O)Nc2nnc(CC(C)C)s2)n[nH]1
CCC(=O)Nc1cccc(C(=O)/C=C/c2ccccc2)c1
CCN(C(=O)c1cccc(S(=O)(=O)N2CCc3ccccc32)c1)C1CCS(=O)(=O)C1 (configuration not stated)
O=C(C1CCCO1)N1CCN(c2ncccn2)CC1 (configuration not stated)
CCN(Cc1ccccc1)S(=O)(=O)c1cc2[nH]c(=O)c(=O)[nH]c2cc1C
COc1cccc2[nH]c(C(=O)NC(C)c3ccccc3)cc12 (configuration not stated)
CCCC1(C2CCCC2)NC(=O)NC1=O (configuration not stated)
